# Test results as given in ChEMBL document CHEMBL4513216, “Probing the Open Global Health Chemical Diversity Library for Multistage-Active Starting Points for Next-Generation Antimalarials” (ACS Infect Dis, 2020).
# The campaign covered roughly 65,000 compounds. About 2,100 (3.2%) showed an effect of 50% or more. The median lay at about -52%. For the sample, strong results were picked, then their nearest neighbours and some compounds at random.
# Tested on: Plasmodium falciparum
# Test: Screen against P. falciparum Asexual Blood Stage (ABS), at 5uM
# Type: functional, Dd2
# Details: tested at 5 uM
row,SMILES,INHIBITION
1,O=C(CCn1ccc2cc(Br)ccc21)NC[C@@H]1CCCN2CCCC[C@H]12,67.1%
2,COCCN(C)Cc1nc(-c2cccc(F)c2F)oc1C,-36.7%
3,O=C(NC1CCC1)[C@H]1C[C@H]2CN(CC3CC3)C[C@@H]1O2,-98%
4,CN1CCN(C[C@@H]2OC[C@H]3CN(CCc4ccccc4)CC[C@H]32)CC1,66.1%
5,Cc1noc(C)c1CCC(=O)N1CCCN(Cc2cccs2)CC1,-63%
6,Cc1cc(Oc2ccccc2C)nc(C2CCCN2)n1 (centres undefined),25.4%
7,CCCc1nc2c(c(C)c(C)n2Cc2ccncc2)c(N)c1CC,60.3%
8,Cc1cc(C(=O)N2CCCC(n3cncn3)C2)nn1C (centres undefined),-8.41%
9,COCC(=O)N1CCCn2c(CN3CCCC3)nnc2C1,-108%
10,COCCN1C[C@@H]2[C@@H](OC)CCN(Cc3cccs3)[C@@H]2C1,66.1%
11,CCC(CN1CCCC1)NC(=O)C1(c2ccc(F)cc2)CC1 (centres undefined),59.1%
12,Cc1cccc(C2CCCCCN2Cc2cn(C)nc2C)c1 (centres undefined),35.4%
13,CC(CN1CCOCC1)n1cncc1-c1cnn(Cc2ccccc2)c1 (centres undefined),-46.1%
14,CC(C)CN1C(=O)CCC12CCC(NC(=O)NCc1cccnc1)CC2 (centres undefined),-167%
15,CN(Cc1ccco1)[C@@H]1CN(CC2CCOCC2)[C@@H]2CCCO[C@H]12,-0.241%
16,CCc1nc(CC(=O)N2CCn3c(CC)nnc3C2)cs1,52%
17,O=C1NCC2(CCC(C(=O)N3CCC(O)CC3)CC2)Oc2ccccc21 (centres undefined),-99.2%
18,CN(C)CC(=O)N1C[C@@H]2CC[C@H](Oc3ccccc3Cl)[C@@H]2C1,63.7%
19,CN(Cc1ccsc1)C(=O)c1cc2c([nH]c1=O)CCCC2=O,-198%
20,CCN(C)S(=O)(=O)NCC1CCN(Cc2ccccc2C)CC1,11.6%
21,Cc1cccc(CNC(C)c2ccc(OCC(=O)NC3CC3)cc2)c1 (centres undefined),-21%
22,Cc1ccc(CN2CCN(C(=O)c3ccc(CO)cc3)C(C)C2=O)cc1 (centres undefined),-121%

row,SMILES,INHIBITION
1,CC(c1ccc(Cl)cc1)N1CCN(CCS(C)(=O)=O)CC1 (centres undefined),-38.8%
2,Cc1ccc(CN(CCCn2ccnc2)Cc2c[nH]cn2)s1,21.2%
3,Cc1cc(C)c(Cn2cncn2)cc1CN1CCC(CN)C1 (centres undefined),69%
4,COc1cc(N2C[C@@H]3COC[C@]3(COCc3ccncc3)C2)ncn1,-1.95%
5,CN(Cc1ccc(F)cc1)C(=O)c1ccoc1CN1CCNC(=O)C1,-169%
6,O=S(=O)(c1ccc(-c2cnco2)cc1)N1CCC2(CCCNC2)C1 (centres undefined),47%
7,Cn1cc(C[C@H]2[C@H](O)CCN2C(=O)c2ccsc2)cn1,-51.7%
8,N#Cc1ccc(C2CC(=O)Nc3c2cnn3C2CCCC2)cc1 (centres undefined),53.3%
9,CCN(c1ccc(C(=O)NCc2ccnc(C)n2)cc1)C(C)C,22.7%
10,OC1(CN2CCCCC2)CCN(c2nccc(C(F)(F)F)n2)C1 (centres undefined),-41.9%
11,Cc1cc(C)n(C2CN(CC(O)c3ccc4c(c3)OCO4)C2)n1 (centres undefined),43.5%
12,COc1cc(F)ccc1-c1cc(CO)ccn1,-92%
13,Fc1cccc(N2CCCC3(CN(Cc4ccco4)CCO3)C2)c1 (centres undefined),43.7%
14,COCc1ccccc1NCc1csc(NC(C)=O)n1,-51.9%
15,O=C(O)c1cc2c(nc1-c1ccoc1)CCN(CC1CCOC1)CC2 (centres undefined),-108%
16,COc1cc(N2C[C@H]3CCC[C@@H](CN4CCCC4)[C@H]3C2)ncn1,-13.2%
17,CC(=O)N1CC[C@@]2(O)CCCC[C@H]2[C@@H]1c1ccc2c(c1)OCO2,-87.3%
18,CCCc1ccc(OCCNCc2ccco2)c(OC)c1,51.5%
19,Cc1cc(S(=O)(=O)N2CCC(N3CCC(O)C3)CC2)c(Cl)cc1Cl (centres undefined),69.3%
20,N#Cc1ccc(CNCCc2cc(F)cc3c2OCOC3)cc1,-105%
21,COc1ccc(CN2CCC3(CC2)CN(c2ccccn2)CCO3)cc1,62.3%
22,COc1ccc2ccccc2c1CNCC1CCS(=O)(=O)C1 (centres undefined),67.4%

row,SMILES,INHIBITION
1,Cc1ccsc1C(=O)NCc1ccnc(N2CCN(C)CC2)c1,-35%
2,O=C(c1ccc2[nH]ccc2c1)N1CCn2cc(CN3CCCC3)nc2C1,-38.2%
3,COCCN1CCC(CNC(=O)c2cc(Cl)c[nH]2)CC1,-2.76%
4,CN(CCCc1cc(-c2ccc(F)cc2)n(C)n1)CC(=O)NC(N)=O,-152%
5,O=C(c1cn[nH]c1)N1CCC2(CCCN(Cc3ccc(F)c(F)c3)C2)C1 (centres undefined),-25.8%
6,CC(C)(CO)CCCNC(=O)NC1(c2cccc(F)c2)CC1,-79.4%
7,Cc1cc(N2CCCN(c3ccnc(C)c3)CC2)ccn1,-86.7%
8,Cc1n[nH]c(C)c1-c1cc(-c2cccc(O)c2)nc(N)c1C#N,-71.8%
9,CC(=O)N1CCN(C(=O)c2cc(C(C)C)no2)[C@H]2CS(=O)(=O)C[C@H]21,-67%
10,C1CC(c2nnc(CN3CCCC3c3noc(C4CC4)n3)o2)C1 (centres undefined),53.5%
11,Cn1cc(N2C[C@@H]3CN(CC4CCOCC4)C[C@@H]3C2=O)cn1,-67.1%
12,CC(C)c1cc(NC(=O)CNC2CCc3ncnn3C2)on1 (centres undefined),-54%
13,CCOc1ccc(CNC(C)c2cccc(S(=O)(=O)NC)c2)cc1 (centres undefined),47.6%
14,N#Cc1cccc(OCCN2CCCC2C(=O)NC2CC2)c1 (centres undefined),-14.2%
15,CN(C)S(=O)(=O)N1C[C@H]2CC[C@@H](C1)N(CCC(=O)NCc1ccco1)C2,-109%
16,CCOC(=O)CCN(Cc1cccnc1)C(=O)c1cc(Cl)c[nH]1,-43.4%
17,COc1ccccc1C(C)(C)NCc1ccco1,65.7%
18,O=C1NCC2CN(Cc3ccccc3OCc3ccccn3)CCN12 (centres undefined),-16.2%
19,O=C([C@H]1C[C@@H]2CCN(c3cccc(F)c3)C[C@H]2O1)N1CCCC1,-20.3%
20,O=C(NCCNc1cncc(Br)c1)c1ccc(O)cc1,52.2%
21,CCOc1ccc(Cl)cc1C(C(=O)O)N1CCCC1 (centres undefined),2.39%
22,O=C1NCC2(CCCN(Cc3ccccc3F)C2)Oc2ccccc21 (centres undefined),-20.4%

row,SMILES,INHIBITION
1,Cc1cc(C(=O)NC2CCc3c(ccc(=O)n3CCN(C)C)C2)no1 (centres undefined),-24%
2,COc1ncccc1CN1C[C@H]2C[C@@H](C(=O)NCC3CC3)N(C)[C@H]2C1,51.2%
3,CC1CCC(n2cc3nc(N)[nH]cc-3c2=O)CC1 (centres undefined),-68.9%
4,COc1ncc(C2(O)CCN(Cc3c(F)cccc3F)CC2)c(OC)n1,13.1%
5,Cn1ccnc1CN1CCN(Cc2ccncc2)[C@@H]2CS(=O)(=O)C[C@@H]21,-33.9%
6,CCC1(CNCc2ncc[nH]2)CCCC1,67%
7,CNC(=O)c1cn[nH]c1C1(C)CCCN(Cc2ccccc2OC)C1 (centres undefined),31.1%
8,CC(=O)N1CCCC(c2cccc(-n3ccnc3)n2)C1 (centres undefined),-75.7%
9,CN1CCC(c2cccc(Cc3ccc(F)cc3)n2)CC1,0.302%
10,CSc1ccc(C(=O)N2CCOCC2c2c(C)n[nH]c2C)o1 (centres undefined),-159%
11,C[C@@H]1CN(c2nc(N)nc3c2CCC3)C[C@]1(C)O,-48.4%
12,Cc1nc(CN2CCCn3cnc(COC(C)C)c3C2)cs1,-54.9%
13,COc1ccc(OCCc2sc(C3(O)CCCNCC3)nc2C)cc1 (centres undefined),5.84%
14,CN1N=C(C(=O)N(Cc2ccco2)C2CC2)CCC1=O,-127%
15,Cc1nc(N2CCC(C)CC2)ncc1-c1cc(O)nc(N2CCCC2)n1,-113%
16,COc1ccc(C2CCCN2C(=O)NCCn2ccnc2)cc1OC (centres undefined),-189%
17,NCC(=O)N1CCCC1c1nccnc1Nc1ncccn1 (centres undefined),-91.6%
18,Cc1nc(CN2CCCC(N(C)Cc3nccn3C)C2)no1 (centres undefined),-29.4%
19,c1cncc(COCc2nnc3n2CCN(Cc2ccco2)C3)c1,-119%
20,Cc1nc(C)c(C(=O)N2Cc3ccccc3OCC2Cn2ccnc2)s1 (centres undefined),-22.8%
21,N#CCCN(C(=O)CN1CCCC1c1ccsc1)c1ccccc1 (centres undefined),1.81%
22,CC(C)(C)n1nnnc1CN(Cc1ccccc1)Cc1ccc(Cl)cc1,67.5%

row,SMILES,INHIBITION
1,Cc1nc(C)c(C(C)NCc2c(C)nn(CC(C)C)c2N(C)C)s1 (centres undefined),-40.1%
2,COc1nccnc1N1CCC(C(=O)O)(n2ccc(C(C)(C)C)n2)CC1,-5.61%
3,c1cc(-c2cn3nccc3nc2C2CCCCC2)nc(N2CCCC2)n1,3.54%
4,COc1cc(CNCc2ccnc(N3CCCC3)c2)cc(OC)c1,61.5%
5,COCc1noc(CN2CCCCC2CCc2cccs2)n1 (centres undefined),-172%
6,CCN1CC(C)(C)CN(C(=O)CCc2ccccc2)CC1=O,-37%
7,CC(=O)N1CCN(CCNc2ncc(Br)cc2C)CC1,-22.7%
8,CC(=O)N1CCC(c2ccnc(Nc3cncnc3)n2)CC1,-18.6%
9,Cc1ccc(C(C)NC(=O)N2CCCN(CC(F)F)CC2)s1 (centres undefined),-73.5%
10,CCOc1ccc(OCCN2CCC(N3CCNC3=O)CC2)cc1,-43.4%
11,CC1=N[C@@]2(CC[C@@H]3CN(C(=O)NCc4cccc(F)c4)C[C@@H]32)C(=O)N1,-94.6%
12,c1coc(-c2[nH]c3ncccc3c2CN2CCCOCC2)c1,-12.7%
13,CC(=O)N(Cc1ncc(C(C)C)o1)C1CCN(CCC#N)C1 (centres undefined),57%
14,COc1ccc(C(=O)N2C[C@@H](c3ccccc3)[C@@H]3NCCCC[C@@H]32)cc1,-70.2%
15,COCCN1CCC(CNC(=O)C2(c3cccc(Cl)c3)CC2)C1 (centres undefined),-0.48%
16,O=S(=O)(NCc1ccccc1)N1CCCN(c2ccncc2)CC1,-0.943%
17,CSC(C)C(=O)N(C)CCCc1cc(-c2ccccc2)no1 (centres undefined),-25.3%
18,N#Cc1cc(F)ccc1CN1CCCC1Cn1cccn1 (centres undefined),-48.4%
19,O=C(C1CCCCC1)N1CCC2(CCCN2CC2CC2)CC1,-19.9%
20,CCOc1nnc(CN2CCN(CCOC)CC2)s1,-108%
21,OC[C@H]1CN(Cc2c(Cl)cccc2Cl)C[C@H]1CN1CCCCC1,50.8%
